PubChem BioAssay (Tox21)
Unmarked numbers belong to inactive results. Entries that show only a call come without a potency. The source made the active and inactive calls. Unless noted, calls come from the whole dose curve; as a rule, active = well fitted curve in the direction sought with a large enough effect in the repeat runs; inconclusive = weak or mixed curves; inactive = no such curve, though single readings can be large; an effect the other way counts as inactive or inconclusive.

Assays:
[1] = qHTS assay to identify small molecule antagonists of the thyroid receptor (TR) signaling pathway (AID 743065); note: nearly all actives have a fitted effect of over 55% in size; note: potency is the fitted concentration of half-maximal effect
How it was run: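 GH3.TRE-Luc rat pituitary cells (two TREs driving luciferase) were dosed with compound, then stimulated with 1 nM T3 (final) for 23.5 h at 37 C. ONE-Glo luminescence was the read-out, with CellTiter-Fluor fluorescence as the cytotoxicity counter-screen.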

[2] = test system: thyroid hormone receptor (rat, GH3 cells); experiment: qHTS assay to identify small molecule agonists of the thyroid receptor (TR) signaling pathway (AID 743066; calls by dose curve)
[3] = qHTS assay to identify small molecule antagonists of the estrogen receptor alpha (ER-alpha) signaling pathway - cell viability counter screen (AID 743074; calls by dose curve; note: nearly all actives have a fitted effect of over 45% in size; note: potency is the fitted concentration of half-maximal effect)
[4] = qHTS assay to identify small molecule antagonists of the estrogen receptor alpha (ER-alpha) signaling pathway using the BG1 cell line - cell viability counter screen (AID 743081);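 note: compound given together with 17beta-estradiol as the ER stimulus; series mostly up to about 70 µM; nearly all actives have a fitted effect of over 45% in size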
Aromatase (Homo sapiens) = Aromatase (Homo sapiens) (UniProt P11511); experiment: qHTS assay to identify aromatase inhibitors (AID 743083); note: nearly all actives have a fitted effect of over 55% in size; note: potency is the fitted concentration of half-maximal effect
Sequence of Aromatase (Homo sapiens) (P11511 whole entry, looked up): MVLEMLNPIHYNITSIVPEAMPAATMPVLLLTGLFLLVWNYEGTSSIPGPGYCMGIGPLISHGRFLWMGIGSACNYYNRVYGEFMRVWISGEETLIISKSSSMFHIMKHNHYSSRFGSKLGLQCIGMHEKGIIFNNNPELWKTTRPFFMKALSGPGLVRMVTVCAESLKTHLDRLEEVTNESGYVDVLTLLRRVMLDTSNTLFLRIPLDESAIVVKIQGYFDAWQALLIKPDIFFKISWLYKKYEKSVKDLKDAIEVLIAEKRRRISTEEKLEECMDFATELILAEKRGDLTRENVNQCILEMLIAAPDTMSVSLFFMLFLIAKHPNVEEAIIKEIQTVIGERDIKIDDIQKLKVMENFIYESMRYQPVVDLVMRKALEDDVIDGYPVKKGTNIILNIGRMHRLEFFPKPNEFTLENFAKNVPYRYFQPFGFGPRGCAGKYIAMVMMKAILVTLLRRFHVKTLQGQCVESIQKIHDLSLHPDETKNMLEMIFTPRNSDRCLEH

[5] = qHTS assay to identify aromatase inhibitors - cell viability counter screen (AID 743084);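 note: cells stimulated with testosterone during compound exposure; nearly all actives have a fitted effect of over 55% in size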; note: potency is the fitted concentration of half-maximal effect
[6] = biological target: Aryl hydrocarbon receptor (Homo sapiens) (UniProt P35869); experiment: qHTS assay to identify small molecule that activate the aryl hydrocarbon receptor (AhR) signaling pathway (AID 743085);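 note: HG2L7.5c1 human HepG2 liver cells with stably integrated DRE-driven firefly reporter; series mostly up to about 70 µM; nearly all actives have a fitted effect of over 15% in size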
Sequence of Aryl hydrocarbon receptor (Homo sapiens) (P35869 whole entry, looked up): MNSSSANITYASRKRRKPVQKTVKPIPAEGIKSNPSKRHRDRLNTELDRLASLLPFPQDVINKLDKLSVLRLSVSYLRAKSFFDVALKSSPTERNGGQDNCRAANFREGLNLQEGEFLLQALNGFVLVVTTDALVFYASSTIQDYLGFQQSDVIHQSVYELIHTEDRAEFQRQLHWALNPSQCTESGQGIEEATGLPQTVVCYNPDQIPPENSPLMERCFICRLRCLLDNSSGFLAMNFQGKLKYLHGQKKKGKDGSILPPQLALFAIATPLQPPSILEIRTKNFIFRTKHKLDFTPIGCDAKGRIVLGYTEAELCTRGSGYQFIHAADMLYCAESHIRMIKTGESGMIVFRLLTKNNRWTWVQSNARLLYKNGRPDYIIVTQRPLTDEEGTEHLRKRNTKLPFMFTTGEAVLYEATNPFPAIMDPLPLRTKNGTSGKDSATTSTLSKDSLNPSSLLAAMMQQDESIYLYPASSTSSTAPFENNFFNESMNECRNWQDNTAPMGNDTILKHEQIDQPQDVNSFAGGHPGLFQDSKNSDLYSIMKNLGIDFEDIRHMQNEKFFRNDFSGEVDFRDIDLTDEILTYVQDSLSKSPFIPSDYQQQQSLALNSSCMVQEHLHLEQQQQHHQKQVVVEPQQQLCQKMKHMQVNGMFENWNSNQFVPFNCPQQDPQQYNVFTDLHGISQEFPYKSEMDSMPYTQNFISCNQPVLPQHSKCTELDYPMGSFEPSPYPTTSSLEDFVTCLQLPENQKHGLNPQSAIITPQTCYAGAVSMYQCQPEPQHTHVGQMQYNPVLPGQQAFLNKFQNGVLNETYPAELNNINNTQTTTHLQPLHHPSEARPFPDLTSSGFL
How it was run: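 Measured in HG2L7.5c1 cells: CellTiter-Fluor signal (30 min incubation, 37C) for viability, then luciferase luminescence (30 min, room temperature). Compound contact time was 24 h at 37C, following a 5 h pre-incubation.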

[7] = qHTS assay to identify small molecule that activate the aryl hydrocarbon receptor (AhR) signaling pathway - cell viability counter screen (AID 743086); note: nearly all actives have a fitted effect of over 45% in size; note: potency is the fitted concentration of half-maximal effect;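 for viability change, negative = cytotoxic: HepG2 liver cells carrying the AhR DRE luciferase reporter; series mostly up to about 70 µM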
How it was run: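 HepG2-AhR-luc (HG2L7.5c1) cells, 4000/well, treated 24 h at 37 C with compound; viability measured as CellTiter-Fluor fluorescence after 30 min in the same wells as the luciferase read.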

[8] = biological target: Peroxisome proliferator-activated receptor gamma (Homo sapiens) (UniProt P37231); experiment: qHTS assay to identify small molecule agonists of the peroxisome proliferator-activated receptor gamma (PPARg) signaling pathway (AID 743094; active = well fitted activation curve with a large enough effect in the signal ratio in the repeat runs, not every such curve was filed as active; inconclusive = weak or mixed curves, or effect the other way; inactive = no such curve, though single readings can be large or run the other way; the % refers to the signal ratio)
Sequence of Peroxisome proliferator-activated receptor gamma (Homo sapiens) (P37231 whole entry, looked up): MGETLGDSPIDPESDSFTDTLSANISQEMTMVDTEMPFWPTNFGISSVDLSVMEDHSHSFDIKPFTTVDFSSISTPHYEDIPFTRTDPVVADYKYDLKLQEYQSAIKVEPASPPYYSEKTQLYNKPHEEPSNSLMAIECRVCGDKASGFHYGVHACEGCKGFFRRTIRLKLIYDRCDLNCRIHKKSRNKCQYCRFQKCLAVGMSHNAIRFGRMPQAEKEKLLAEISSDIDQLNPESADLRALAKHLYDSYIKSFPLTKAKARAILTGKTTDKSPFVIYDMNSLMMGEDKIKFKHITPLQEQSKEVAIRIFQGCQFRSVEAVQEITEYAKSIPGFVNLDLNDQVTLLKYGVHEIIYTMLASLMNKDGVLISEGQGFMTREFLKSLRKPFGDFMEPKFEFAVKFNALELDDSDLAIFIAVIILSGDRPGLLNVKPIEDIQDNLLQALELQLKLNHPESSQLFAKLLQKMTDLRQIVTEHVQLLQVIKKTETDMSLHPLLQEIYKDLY
How it was run: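 Reporter activation was scored by fluorescence of cleaved LiveBLAzer B/G substrate (1 h, room temperature) in PPARg-bla HEK293H cells previously treated 17 h at 37C with DMSO-dissolved compounds.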

[9] = biological target: Peroxisome proliferator-activated receptor gamma (Homo sapiens) (UniProt P37231); experiment: qHTS assay to identify small molecule antagonists of the peroxisome proliferator-activated receptor gamma (PPARg) signaling pathway (AID 743191; calls by dose curve; note: nearly all actives have a fitted effect of over 30% in size; note: potency is the fitted concentration of half-maximal effect)
How it was run: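 GeneBLAzer PPARg UAS-bla HEK293H cells, 5 h post-plating, exposed to compounds 17 h at 37C. LiveBLAzer B/G FRET substrate added for 1 h at room temperature; beta-lactamase reporter read by fluorescence intensity.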

[10] = qHTS assay to identify small molecule antagonists of the peroxisome proliferator-activated receptor gamma (PPARg) signaling pathway - cell viability counter screen (AID 743194); conditions: Potency: co-treated with 50 nM rosiglitazone; note: nearly all actives have a fitted effect of over 55% in size; note: potency is the fitted concentration of half-maximal effect
How it was run: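 Cytotoxicity counter screen in PPARg-bla HEK293H cells, same wells as reporter assay. Compounds plus 50 nM rosiglitazone (final) for 17 h at 37 C, then viability read by CellTiter-Glo luminescence.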

[11] = qHTS assay for small molecule agonists of the antioxidant response element (ARE) signaling pathway - cell viability counter screen (AID 743203; calls by dose curve; note: nearly all actives have a fitted effect of over 55% in size; note: potency is the fitted concentration of half-maximal effect)
How it was run: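 Viability counter screen: stably transfected ARE-bla HepG2 line, 16 hrs compound exposure at 37C/5% CO2, ATP-based CellTiter-Glo luminescence measured in the reporter wells.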

[12] = qHTS assay for small molecule activators of the heat shock response signaling pathway - cell viability counter screen (AID 743209); note: nearly all actives have a fitted effect of over 50% in size; note: potency is the fitted concentration of half-maximal effect
How it was run: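 Viability of HSE-bla HeLa cells is measured with CellTiter-Glo in the wells already used for the reporter read. Compound exposure lasts 5 h at 37 C, and luminescence is read after 30 min at room temperature.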

[13] = qHTS assay for small molecule activators of the heat shock response signaling pathway (AID 743210; active = well fitted activation curve with a large enough effect in the signal ratio in the repeat runs, with a control signal flat, not every such curve was filed as active; inconclusive = weak or mixed curves; the % refers to the signal ratio;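 note: HeLa cells with beta-lactamase reporter driven by heat shock elements; series mostly up to about 63 µM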)
How it was run: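 Following overnight attachment, HSE-bla HeLa cells received test compounds for 5 h at 37 C; beta-lactamase activity was then detected via FRET substrate fluorescence.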

[14] = qHTS assay to identify small molecule agonists of the peroxisome proliferator-activated receptor delta (PPARd) signaling pathway - cell viability counter screen (AID 743211); note: nearly all actives have a fitted effect of over 55% in size; note: potency is the fitted concentration of half-maximal effect
How it was run: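 Following 5 h plating at 37 C and 5% CO2, PPARd UAS-bla HEK293H cells took up test compounds for 17 h. Viability was quantified by luminescence 30 min after CellTiter-Glo addition at room temperature.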

[15] = qHTS assay for small molecule agonists of the antioxidant response element (ARE) signaling pathway (AID 743202; active = well fitted activation curve with a large enough effect in the signal ratio in the repeat runs, not every such curve was filed as active; inconclusive = weak or mixed curves, or effect the other way; inactive = no such curve, though single readings can be large or run the other way; the % refers to the signal ratio; note: potency is the fitted concentration of half-maximal effect)
How it was run: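 HepG2 ARE-bla cells; 16 h treatment at 37 C; FRET-based beta-lactamase fluorescence read after 2 h substrate incubation at room temperature.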

[16] = biological target: Estrogen receptor (Homo sapiens) (UniProt P03372); experiment: qHTS assay to identify small molecule agonists of the estrogen receptor alpha (ER-alpha) signaling pathway (AID 743075; calls by dose curve; note: potency is the fitted concentration of half-maximal effect)
Sequence of Estrogen receptor (Homo sapiens) (P03372 whole entry, looked up): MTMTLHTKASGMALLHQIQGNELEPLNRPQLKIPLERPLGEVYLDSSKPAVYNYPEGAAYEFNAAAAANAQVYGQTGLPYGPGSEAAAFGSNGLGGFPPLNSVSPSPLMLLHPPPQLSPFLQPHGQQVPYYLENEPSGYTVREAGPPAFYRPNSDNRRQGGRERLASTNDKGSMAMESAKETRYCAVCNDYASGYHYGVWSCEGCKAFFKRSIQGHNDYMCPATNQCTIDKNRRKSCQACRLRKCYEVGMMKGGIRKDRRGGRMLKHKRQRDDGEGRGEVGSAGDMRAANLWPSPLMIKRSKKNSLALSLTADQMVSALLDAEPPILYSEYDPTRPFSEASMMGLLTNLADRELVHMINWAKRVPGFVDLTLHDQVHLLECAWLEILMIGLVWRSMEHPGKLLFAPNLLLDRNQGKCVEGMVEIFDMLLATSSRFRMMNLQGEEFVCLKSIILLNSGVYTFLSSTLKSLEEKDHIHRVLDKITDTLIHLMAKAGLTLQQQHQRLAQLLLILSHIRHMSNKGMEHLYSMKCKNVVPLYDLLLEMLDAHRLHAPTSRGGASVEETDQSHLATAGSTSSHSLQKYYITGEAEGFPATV

[17] = biological target: Estrogen receptor (Homo sapiens) (UniProt P03372); experiment: qHTS assay to identify small molecule agonists of the estrogen receptor alpha (ER-alpha) signaling pathway using the BG1 cell line (AID 743079); note: nearly all actives have a fitted effect of over 20% in size
[18] = qHTS assay to identify small molecule antagonists of the estrogen receptor alpha (ER-alpha) signaling pathway using the BG1 cell line (AID 743080; calls by dose curve;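 note: BG1 cells stimulated with 17beta-estradiol alongside compound; series mostly up to about 70 µM; nearly all actives have a fitted effect of over 25% in size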)
How it was run: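 BG1Luc4E2, endogenous ER-alpha, 4xERE-luc; 5 d charcoal-stripped FBS, phenol red free; 24 h plating; cpd + 17beta-estradiol 21.5 h, 37 C/5% CO2; CellTiter-Fluor viability 30 min, then ONE-Glo luciferase 30 min RT.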

[19] = biological target: Estrogen receptor (Homo sapiens) (UniProt P03372); experiment: qHTS assay to identify small molecule antagonists of the estrogen receptor alpha (ER-alpha) signaling pathway (AID 743069; active = well fitted curve in the direction sought with a large enough effect in the signal ratio in the repeat runs, not every such curve was filed as active; inconclusive = weak or mixed curves, or effect the other way; inactive = no such curve, though single readings can be large or run the other way; the % refers to the signal ratio)
How it was run: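 In this cell-based reporter format, GripTite HEK293 cells harbouring ER-alpha-UAS-bla were grown overnight with 2% charcoal-stripped FBS, dosed with DMSO-dissolved compounds, then challenged with 17beta-estradiol. After 18 hr at 37C, beta-lactamase activity was detected by FRET fluorescence.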

## COc1nn(C(=O)NS(=O)(=O)c2ccccc2OC(F)(F)F)c(=O)n1C
[1]
  Potency: inactive
[2]
  Potency: inactive
[3]
  Potency: inactive
[4]
  Potency: inactive
Aromatase (Homo sapiens)
  Potency: inactive
[5]
  Potency: inactive
[6]
  Potency: inactive
[7]
  Potency: inactive
[8]
  Potency: inactive
[9]
  Potency: inactive
[10]
  Potency: inactive
[11]
  Potency: inactive
[12]
  Potency: inactive
[13]
  outcome: inactive
[14]
  Potency: inactive

## NCC(CC(=O)O)c1ccc(Cl)cc1 (centres undefined)
[1]
  Potency: inactive
[2]
  Potency: inactive
[3]
  Potency: inactive
[4]
  Potency: inactive
Aromatase (Homo sapiens)
  Potency: inactive
[5]
  Potency: inactive
[6]
  Potency: inactive
[7]
  Potency: inactive
[8]
  Potency: inactive
[10]
  activity change, negative = cytotoxicity: -16.4% [at 0.55 µM]
[15]
  activation: -5.3% [at 0.756 µM]
[11]
  viability change, negative = cytotoxic: 4.15% [at 0.756 µM]
[12]
  activity change, negative = cytotoxicity: 1.94% [at 0.55 µM]
[13]
  activation: -1.61% [at 0.55 µM]
[14]
  activity change, negative = cytotoxicity: -0.324% [at 0.55 µM]

## CC/C(=N\OC/C=C/Cl)C1=C(O)CC(C2CCOCC2)CC1=O (centres undefined)
[1]
  Potency: inactive
[2]
  Potency: inactive
[3]
  Potency: inactive
[4]
  Potency: inactive
Aromatase (Homo sapiens)
  Potency: inactive
[5]
  Potency: inactive
[6]
  Potency: inactive
[7]
  Potency: inactive
[8]
  Potency: inactive
[10]
  Potency: inactive
[15]
  Potency: inactive
[11]
  Potency: inactive
[12]
  Potency: inactive
[13]
  outcome: inactive
[14]
  Potency: inactive

## CNP(=O)(OC)Oc1ccc(C(C)(C)C)cc1Cl (centres undefined)
[1]
  Potency: inactive
[2]
  Potency: inactive
[3]
  Potency: inactive
[16]
  Potency: inactive
[17]
  Potency: inactive
[18]
  Potency: inactive
[4]
  Potency: inactive
Aromatase (Homo sapiens)
  Potency: inactive
[5]
  Potency: inactive
[7]
  Potency: inactive
[9]
  Potency: 43.6 µM (active)
[15]
  Potency: 54.5 µM (active)
[11]
  Potency: inactive
[13]
  outcome: inactive
[14]
  Potency: inactive

## C=COC(C)=O
[1]
  Potency: inactive
[2]
  Potency: inactive
[3]
  Potency: inactive
[4]
  Potency: inactive
Aromatase (Homo sapiens)
  Potency: inactive
[5]
  Potency: inactive
[6]
  Potency: inactive
[7]
  Potency: inactive
[8]
  Potency: inactive
[9]
  Potency: inactive
[10]
  Potency: inactive
[15]
  Potency: inactive
[11]
  Potency: inactive
[12]
  Potency: inactive
[13]
  outcome: inactive
[14]
  Potency: inactive

## CCOP(=S)(OCC)SCn1nnc2ccccc2c1=O
[1]
  Potency: 61.1 µM (active)
[2]
  Potency: inactive
[3]
  Potency: 49 µM (active)
[16]
  Potency: 19.5 µM [inconclusive] (active)
Aromatase (Homo sapiens)
  Potency: 34.4 µM (active)
[5]
  Potency: 54.5 µM (active)
[6]
  Potency: inactive
[8]
  Potency: inactive
[10]
  Potency: 43.6 µM (active)
[15]
  Potency: 3.06 µM (active)
[12]
  Potency: inactive

## O=C(OC1CCCCC1)c1ccccc1C(=O)OC1CCCCC1
[1]
  Potency: 72.3 µM (active)
[2]
  Potency: inactive
[3]
  Potency: inactive
[16]
  Potency: inactive
[17]
  Potency: inactive
[4]
  Potency: inactive
[5]
  Potency: inactive
[6]
  Potency: inactive
[7]
  Potency: inactive
[8]
  Potency: inactive
[11]
  Potency: inactive
[12]
  Potency: inactive
[13]
  outcome: inactive
[14]
  Potency: 46 µM (active)

## COCCOCCO
[1]
  Potency: 48.6 µM (active)
[2]
  Potency: inactive
[19]
  Potency: inactive
[16]
  Potency: inactive
[17]
  Potency: inactive
[18]
  Potency: inactive
Aromatase (Homo sapiens)
  Potency: inactive
[5]
  Potency: inactive
[6]
  Potency: inactive
[7]
  Potency: inactive
[10]
  Potency: inactive
[12]
  Potency: inactive
[13]
  outcome: inactive
[14]
  Potency: inactive

## Clc1cc(C(Cl)(Cl)Cl)cnc1Cl
[1]
  Potency: 38.6 µM (active)
[2]
  Potency: inactive
[3]
  Potency: inactive
[16]
  Potency: inactive
[17]
  Potency: inactive
[4]
  Potency: inactive
Aromatase (Homo sapiens)
  Potency: 24.3 µM (active)
[6]
  Potency: inactive
[7]
  Potency: inactive
[8]
  Potency: inactive
[9]
  Potency: inactive
[10]
  Potency: inactive
[11]
  Potency: 61.1 µM (active)
[12]
  Potency: 49 µM (active)
[14]
  Potency: inactive

## C=CC(=O)OCC(C)O (centres undefined)
[1]
  Potency: inactive
[2]
  Potency: inactive
[19]
  Potency: inactive
[17]
  Potency: inactive
[18]
  Potency: inactive
[4]
  Potency: inactive
[6]
  Potency: inactive
[7]
  Potency: inactive
[9]
  Potency: inactive
[10]
  Potency: inactive
[15]
  Potency: 8.91 µM (active)
[11]
  Potency: inactive
[12]
  Potency: inactive
[13]
  outcome: inactive
[14]
  Potency: inactive

## CC(C)(CCl)C(=O)Cl
[1]
  Potency: inactive
[2]
  Potency: inactive
[3]
  Potency: inactive
[4]
  Potency: inactive
Aromatase (Homo sapiens)
  Potency: inactive
[5]
  Potency: inactive
[6]
  Potency: inactive
[7]
  Potency: inactive
[8]
  Potency: inactive
[9]
  Potency: inactive
[10]
  Potency: inactive
[15]
  Potency: inactive
[11]
  Potency: inactive
[12]
  Potency: inactive
[14]
  Potency: inactive

## CCOS(C)(=O)=O
[1]
  Potency: inactive
[2]
  Potency: inactive
[3]
  Potency: inactive
[4]
  Potency: inactive
Aromatase (Homo sapiens)
  Potency: inactive
[5]
  Potency: inactive
[6]
  Potency: inactive
[7]
  Potency: inactive
[8]
  Potency: inactive
[9]
  Potency: inactive
[10]
  Potency: inactive
[15]
  Potency: inactive
[11]
  Potency: inactive
[12]
  Potency: inactive
[13]
  outcome: inactive
[14]
  Potency: inactive

## COP(=S)(OC)Oc1ccc([N+](=O)[O-])cc1Cl
[1]
  Potency: inactive
[2]
  Potency: inactive
[3]
  Potency: inactive
[16]
  Potency: inactive
[17]
  Potency: inactive
[18]
  Potency: inactive
Aromatase (Homo sapiens)
  Potency: inactive
[7]
  Potency: 61.1 µM (active)
[8]
  Potency: inactive
[9]
  Potency: inactive
[10]
  Potency: inactive
[11]
  Potency: inactive
[13]
  outcome: inactive

## O=C(NC(=O)c1c(F)cccc1F)Nc1ccc(OC(F)(F)C(F)OC(F)(F)F)c(Cl)c1 (centres undefined)
[1]
  Potency: inactive
[2]
  Potency: inactive
[3]
  Potency: inactive
[17]
  Potency: inactive
[18]
  Potency: inactive
[4]
  Potency: inactive
Aromatase (Homo sapiens)
  Potency: inactive
[5]
  Potency: inactive
[6]
  Potency: inactive
[7]
  Potency: inactive
[8]
  Potency: inactive
[10]
  Potency: inactive
[11]
  Potency: inactive
[12]
  Potency: inactive
[14]
  Potency: inactive
